From PubChem
CCT chaperon mod: High-Throughput Screening for Modulators of Cytosolic Chaperonin Activity | purified chaperonin ATPase assay, HTRF ADP detection, 30 min | activity change, % (test concentration not listed), hits read low | 360,000 tested, 0.3% active | AID 651819, 2012; in the data active = activity change below about -30%
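TRiC (40 or 20 nM final, by batch activity) in 30 mM Tris pH 7.4, 100 mM KCl, 5 mM MgCl2, 1 mM DTT was treated with compound at 76 uM single dose, then 10 uM ATP, 30 min at 37 °C. ADP was read by HTRF Transcreener.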
pAkt inh: HTS Assay for Inhibitors of Akt Phophorylation: Primary Screen; Neuro2A IGF-stimulated pAkt S473 HTRF, 20 min; hits give low values; activity change, % for hits at 50 µM; 360,000 tested, 0.32% active; AID 651550, 2012; in the data active = activity change below about -80%; inconclusive = mostly about -51% to -80%
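Neuro2A cells in DMEM with 0.5% FBS, overnight at 37 deg C, given compound at single 50 µM final, then IGF (6 nM final) for 20 min at 37 deg C. Lysed; phospho-Akt Ser473 by HTRF after 24 h, 665/615 ratio.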
Six1-Eya2 inh: qHTS Assay for Inhibitors of the Six1/Eya2 Interaction; Homeobox protein SIX1 (Homo sapiens) + Protein phosphatase EYA2 (Homo sapiens), …; AlphaScreen GST-Six1/His-Eya2 binding, biochemical; hits give low values; activity change, % (concentration not given with the values); 360,000 tested, 0.56% active; AID 651725, 2012
Target sequence (O00167 whole entry, looked up): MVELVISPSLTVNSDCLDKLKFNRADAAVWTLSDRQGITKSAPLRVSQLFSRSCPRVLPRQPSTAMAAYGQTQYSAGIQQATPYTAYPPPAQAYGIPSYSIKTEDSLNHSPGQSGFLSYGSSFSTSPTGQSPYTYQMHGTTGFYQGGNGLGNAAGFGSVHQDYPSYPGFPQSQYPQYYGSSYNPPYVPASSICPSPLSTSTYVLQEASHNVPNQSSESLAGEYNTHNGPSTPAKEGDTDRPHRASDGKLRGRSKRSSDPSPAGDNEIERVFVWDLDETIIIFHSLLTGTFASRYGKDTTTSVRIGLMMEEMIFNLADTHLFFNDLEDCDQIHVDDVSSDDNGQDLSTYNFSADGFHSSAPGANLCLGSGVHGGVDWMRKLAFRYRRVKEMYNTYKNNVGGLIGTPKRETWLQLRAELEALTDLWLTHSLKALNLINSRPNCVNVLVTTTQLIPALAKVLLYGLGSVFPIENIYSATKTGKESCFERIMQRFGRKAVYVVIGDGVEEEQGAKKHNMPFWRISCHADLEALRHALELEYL
Target sequence (Q15475 whole entry, looked up): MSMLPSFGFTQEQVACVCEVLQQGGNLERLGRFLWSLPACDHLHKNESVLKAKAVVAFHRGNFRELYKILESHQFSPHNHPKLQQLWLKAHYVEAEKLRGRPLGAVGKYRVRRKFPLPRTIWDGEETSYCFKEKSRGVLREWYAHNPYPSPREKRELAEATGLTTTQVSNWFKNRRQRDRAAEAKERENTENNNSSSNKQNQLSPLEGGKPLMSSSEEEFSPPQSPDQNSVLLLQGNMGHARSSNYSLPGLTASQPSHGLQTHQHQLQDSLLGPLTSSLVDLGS
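Compounds are tested against tagged Six1 and Eya2 proteins bridged by glutathione donor and nickel acceptor beads; after a one-hour incubation at 37 °C without light, AlphaScreen emission is recorded.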
CtBP-E1A inh: qHTS Assay for Inhibitors of the CtBP/E1A Interaction. CtBP / adenovirus E1A interaction (AlphaScreen). AlphaScreen GST-E1A/His-CtBP binding, 1536-well; hits give low values. activity change, % (test concentration not listed). 340,000 tested, 0.49% active
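GST-E1A and His-tagged CtBP (125 nM each as 5X stock) were preincubated with pin-transferred compound for 2 h at 37 °C in the dark, then glutathione donor and nickel acceptor beads were added for 1 h before AlphaScreen reading.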
Active calls of the source: *; i = inactive; ? = inconclusive; . = no result given. Compounds with a hit are over-represented: about 1.3% of the library has one in this group of screens. Cut-off read from the data, not from the text of the source, unless noted: active = activity change below about -65%; inconclusive = mostly about -30% to -63%; inactive = weaker than that. % is set by controls: 0 for no effect and ±100 for the full control effect.

SMILES	CCT chaperon mod	pAkt inh	Six1-Eya2 inh	CtBP-E1A inh
Cc1cccc(CSc2cccc3cccnc23)c1	1.0	i	-90.3*	-92.5*
Oc1ccccc1/C=N/Nc1nn[nH]n1	0.0	i	-91.1*	.
COc1ccc(N(CC(=O)NC2CC3CCC2C3)S(=O)(=O)c2ccc(C)c([N+](=O)[O-])c2)cc1 (stereo not given)	0.9	i	3.3	3.3
CCCc1cc(=O)oc2cc(C)cc(OCC(=O)NCc3ccncc3)c12	-1.3	i	-2.6	-0.2
CCOC(=O)C1(CCCc2ccccc2)CCN(S(=O)(=O)N(C)C)CC1	-1.7	i	20.6	19.3
Cc1nnsc1C(=O)N1CCCC(N2CCN(c3ccc(F)cc3)CC2)C1 (stereo not given)	-1.3	i	1.2	3.7
O=C(N/N=C/C=C\c1ccccc1)c1cnccn1	-0.8	i	-3.6	5.2
CCCCn1c(SCC(=O)Nc2cc(C)on2)nc2ccsc2c1=O	-2.1	-101.2%*	3.4	8.4
COc1cccc(/C=C/C(=O)Nc2ccc3nc4n(c(=O)c3c2)CCCC4)c1OC	1.6	i	?	-78.1*
CC1CCCN(c2ccc3nc4ccccc4c(=O)n3n2)C1 (stereo not given)	0.4	i	-66.6*	14.7
Cc1nc2ccc(S(=O)(=O)NCC(=O)N3CCN(c4ccccn4)CC3)cc2s1	-0.9	-117.4%*	-1.3	6.5
COc1ccc(C2=Nn3c(nnc3-c3ccco3)SC2)cc1OC	-0.3	?	-71.2*	-87.1*
N#Cc1ccccc1S(=O)(=O)N1CCN(C(=O)C2CCC2)CC1	-2.6	i	-0.3	3.2
CCN(C(=O)COC(=O)c1cc(Cl)ccc1OC)c1c(N)n(Cc2ccccc2)c(=O)[nH]c1=O	0.5	i	-4.9	.
CCOc1nc(OCC)c2[nH]c(C(=O)O)c(Br)c2n1	-0.5	i	7.3	12.1
COc1ccc(NC(=O)CSc2nnc(C3CC3)n2-c2ccccc2)cc1	-1.0	i	-2.5	4.6
COc1ccc(-c2noc(CCC(=O)N3CCN(c4ccccc4C)CC3)n2)cc1	-0.6	i	2.1	4.7
CCc1cc2c(=O)[nH]c(N3CCCC3)nc2s1	0.8	i	6.5	-14.5
CCCCn1c(C(C)NC(=O)c2cccs2)nc2ccccc21 (stereo not given)	1.6	-102.8%*	-0.9	-1.0
CCCCNc1c(-c2cccc(-c3ccc(OC)cc3)c2)nc2ccc(C)cn12	-34.9*	i	-21.8	-16.4
O=C(CNC(=O)c1ccc2c(c1)OCO2)N/N=C/c1cc(Br)ccc1O	-4.6	i	-17.9	-18.2
Cc1ccc(S(=O)(=O)N2CC3C(=O)C[C@@H](c4ccccc4)N(S(=O)(=O)c4ccccc4Cl)C3CC2c2ccccc2)cc1 (stereo not given in full)	.	i	-2.3	0.9
COc1cccc(NC(=O)c2ccnc(N3CCC(C(=O)NCc4ccccc4OC)CC3)c2)c1	-1.7	i	-0.4	0.0
Cc1coc2c(C)c3oc(=O)c(CC(=O)N[C@@H](CC(C)C)C(=O)O)c(C)c3cc12	1.3	i	-3.0	-4.0
C=CCOC(=O)Nc1nc(CCNC(=O)OCc2ccccc2)c(C(=O)OC)s1	.	i	-0.9	5.6
SMILES	CCT chaperon mod	pAkt inh	Six1-Eya2 inh	CtBP-E1A inh
CCN(CC)c1ccc(/C=N/N2CCN(c3ccccc3OC)CC2)cc1	-0.3	i	-67.0*	-20.8
CN=c1scc(-c2ccccc2F)n1/N=C/c1ccc(O)c(O)c1O	-0.7	i	-74.5*	?
CCOC(=O)c1sc2ncnc(NCc3ccco3)c2c1C	1.3	-111.5%*	-14.6	-2.6
COCC(=O)Nc1nnc(SCC(=O)N2CCCCC2)s1	-0.7	i	9.2	9.1
CC(=NNC(=S)N1CCCCC1)c1cccc(C)n1	-1.8	i	-91.0*	-0.4
Cc1noc(NS(=O)(=O)c2ccc(N/C=C\C(=O)c3ccc4c(c3)OCO4)cc2)c1C	-0.8	i	-67.9*	-75.4*
COc1ccc(-c2cccc(C(=O)Nc3cccc(C(=O)O)c3)c2)cc1	-78.6*	i	-6.5	-0.7
CCN1/C(=C\C(=S)Nc2ccccc2)Sc2ccccc21	-2.7	i	?	-0.7
COCCNC(=O)c1nn2c(C(F)(F)F)cc(-c3ccccc3)nc2c1Br	-0.6	i	-6.9	-4.2
O=C(CN1C(=O)NC2(CCCCC2)C1=O)Nc1ccccc1N1CCCC1	2.8	i	-4.0	-3.1
O=C1c2ccccc2C(=O)c2cc(N3CCCCC3)ccc21	-0.6	i	?	?
O=c1c2ccccc2c(C=NCCCN2CCOCC2)c(O)n1Cc1ccc2c(c1)OCO2	-37.9*	i	-16.9	-5.2
COc1ccccc1N1C(=O)CCC1(C#N)c1ccccc1 (stereo not given)	-7.1	-106.9%*	1.3	3.4
O=C(Cn1cnc2ccccc2c1=O)NCC(=O)N1CCN(Cc2ccc3c(c2)OCO3)CC1	-0.7	i	-3.8	-3.4
O=[N+]([O-])c1ccc(Oc2cccc3cccnc23)c([N+](=O)[O-])c1	-2.7	i	?	-78.6*
Cc1ccccc1/C=N/NC(=O)Cn1cnc([N+](=O)[O-])n1	-0.2	i	-0.4	1.3
NC(N)=N/N=C/c1cc([N+](=O)[O-])ccc1O	0.0	i	-19.5	-29.1
O=C(CCNC(=O)C1CCN(S(=O)(=O)c2ccccc2)CC1)NCc1ccc(Cl)cc1	-80.1*	.	2.5	.
O=C(CCNC(=O)C1CCN(S(=O)(=O)c2ccccc2)CC1)NCc1cccc(C(F)(F)F)c1	1.3	i	-0.3	3.3
Cc1[nH]c2ccccc2c1C(=O)C(C)OC(=O)c1ccc(Cl)nc1 (stereo not given)	1.3	i	0.9	3.7
Cc1ccc(S(=O)(=O)CCC(=O)OC(C)c2nnc(-c3cccs3)o2)cc1 (stereo not given)	-2.0	i	-0.4	-5.1
CSc1nnc2c(n1)OC(C)=Nc1ccccc1-2	3.5	i	-66.5*	-22.1
CC[C@@H](NCCCn1ccc(NC(=O)OCc2ccccc2)nc1=O)c1ccccc1	0.3	i	0.0	3.5
O=C(NCc1cc(F)ccc1F)C1CCC(=O)N(C2CCCCCC2)C1 (stereo not given)	-1.4	i	-1.7	-0.2
O=C1c2ccccc2C(=O)c2c(NCc3cccnc3)cccc21	1.4	i	?	-8.2
Cn1c(N)c(C(=O)N2CCN(c3ccccc3)CC2)c(=O)n(C)c1=O	-1.0	i	-2.8	0.7
O=C(Nc1ccc2nc3n(c(=O)c2c1)CCCC3)c1cncc(Br)c1	-0.9	i	?	-65.3*
Oc1ccc(/C=N/NC(=S)N/N=C/c2ccc(O)cc2)cc1	-2.4	i	?	-66.7*
CCOC(=O)C1=C(C)NC(=O)NC1c1cc(Br)c(O)c(OC)c1 (stereo not given)	-0.4	-119.6%*	-4.9	1.0
O=C(Cn1cnc2ccccc2c1=O)Nc1ccccc1N1CCOCC1	-75.2*	i	5.6	-13.8
